Potency and affinity values are given separately. Inconclusive results are not listed. The source made the active and inactive calls.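 How the source made its calls: active means in every test run, a fitted half-maximal concentration for signal decrease at or below twice the highest tested concentration; inconclusive means runs disagree, flat 30 to 70% decrease, or poor fit; inactive means the rest.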
Test: miR-122 activators in hepatoma reporter cells, dose response, cell-based, Huh7 psiCHECK-miR122, Renilla luciferase, cherry-picked (AID 651956);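 further: Renilla luciferase from a miR-122 sensor reporter so lower signal means miR-122 activation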
Details: 48 h; series mostly up to 35 µM

outcome, inactive:
Cc1cc(C)cc(Oc2ccc(NC(=O)C3CC=CCC3C(=O)O)cc2)c1 (centres undefined)
CCC(=O)N1[C@H](CO)[C@H](c2ccccc2)[C@@H]1CN(CC)C(=O)c1ccccc1
CCCNC(=O)N1[C@H](CO)[C@@H](c2ccccc2)[C@H]1CNC(=O)c1ccccc1
CN1C(=O)c2cc(NC(=O)Nc3ccccc3Cl)ccc2OC[C@H]2O[C@H](CC(=O)O)CC[C@H]21
COc1cc(NC(=O)c2c(F)c(F)c(F)c(F)c2F)c(OC)cc1Cl
C/C=C/c1ccc([C@@H]2[C@@H](CN(C(=O)COC)C(C)C)N(C(C)=O)[C@H]2CO)cc1
CC(=O)N1[C@H](CO)[C@@H](c2ccccc2)[C@H]1CN(C)C(=O)CN1CCOCC1
COc1ccc(NC(=O)COC(=O)CCCc2c[nH]c3ccccc23)cc1
O=C(Nc1ncc(Cc2cccc(C(F)(F)F)c2)s1)c1ccc(-c2cccc([N+](=O)[O-])c2)o1
CN1C(=O)c2cc(NC(=O)Nc3ccccc3F)ccc2OC[C@@H]2O[C@H](CC(=O)O)CC[C@@H]21
CCCCc1cc(=O)oc2cc(C)cc(OC(C)C(=O)O)c12 (centres undefined)
CNc1nc(NCC2CCCCC2)c2sccc2n1
CN1C(=O)c2cc(NC(=O)c3cccc(F)c3)ccc2OC[C@H]2O[C@H](CC(=O)N3CCc4ccccc4C3)CC[C@H]21
CN(C[C@H]1N[C@@H](CO)[C@H]1c1ccc(-c2cccc(F)c2)cc1)C(=O)C1CCC1
CCC(=O)N1[C@H](CO)[C@H](c2ccccc2)[C@H]1CNC(=O)CN1CCOCC1
COc1ccc(C(=O)N2C[C@H]3[C@@H](c4ccccc42)[C@@H](CO)N3C(=O)Cc2ccccn2)cc1
CNC(=O)C[C@H]1CC[C@@H]2[C@H](COc3ccc(NC(=O)NC(C)C)cc3C(=O)N2C)O1
C[C@H](CO)N1C[C@H](C)[C@H](CN(C)S(=O)(=O)c2ccc(F)cc2)Oc2ccc(NS(C)(=O)=O)cc2C1=O
CN1C(=O)c2cc(NS(=O)(=O)c3cccc(F)c3)ccc2OC[C@@H]2O[C@@H](CC(=O)NCCN3CCCCC3)CC[C@H]21
O=C(c1cccc(F)c1)N1C[C@@H]2[C@H](c3ccccc31)[C@H](CO)N2C(=O)Cc1ccccc1
COc1ccc(C#Cc2ccc3c(c2)O[C@H](CN(C)C(=O)CN2CCOCC2)[C@@H](C)CN([C@@H](C)CO)S3(=O)=O)cc1
CCCNC(=O)N1C[C@@H]2[C@H](c3ccccc31)[C@H](CO)N2C(=O)C1CCOCC1
CC(=O)N1[C@H](CNC(=O)C2CC2)[C@H](c2ccc(-c3cccc(F)c3)cc2)[C@@H]1CO
CC(=O)Nc1ccc2c(c1)C(=O)N(C)[C@H]1CC[C@@H](CC(=O)NCc3ccc4c(c3)OCO4)O[C@@H]1CO2
CCCC(=O)Nc1ccc2c(c1)C(=O)N(C)[C@H]1CC[C@H](CC(=O)NCCN3CCCCC3)O[C@@H]1CO2
Cc1cc(C(F)F)n2ncc(C(=O)NCCc3ccccc3Cl)c2n1
CCNC(=O)CCC(=O)Nc1cc(Cl)ccc1C
COc1ccc(CN2CCOC2=O)cc1OC
COCC(=O)NC[C@@H]1[C@H](c2ccc(C3=CCCC3)cc2)[C@@H](CO)N1C(=O)C1CC1
CC(C)NC(=O)N1C[C@@H]2[C@H](c3ccccc31)[C@H](CO)N2Cc1ccccc1
CCCNC(=O)C[C@H]1CC[C@@H]2[C@H](COc3ccc(NC(=O)c4cc(F)cc(F)c4)cc3C(=O)N2C)O1
CN1C(=O)c2cc(NC(=O)Cc3ccccc3)ccc2OC[C@H]2O[C@@H](CC(=O)NC3CCC3)CC[C@H]21
CCN(C[C@H]1[C@H](c2ccccc2)[C@H](CO)N1C(=O)COC)S(C)(=O)=O
COCCNC(=O)C[C@H]1CC[C@@H]2[C@@H](COc3ccc(NS(=O)(=O)c4ccc(Cl)cc4)cc3C(=O)N2C)O1
CO[C@@H]1CN(C)C(=O)c2ccc(NS(=O)(=O)c3ccc(C)cc3)cc2OC[C@@H](C)N(C(=O)NC(C)C)C[C@H]1C
COc1ccc(-c2cn3c(C)c(C(=O)Nc4cccc(NC(C)=O)c4)sc3n2)cc1
CC(C)NC(=O)N1[C@H](CO)[C@@H](c2ccccc2)[C@@H]1CN(C)C(=O)c1cccnc1
COc1ccc(C(NC(C)=O)c2cc(Cl)c3cccnc3c2O)cc1 (centres undefined)
N#Cc1cccc(NC(=O)Nc2cccs2)c1
